{"source": "PubChem BioAssay (NCATS)", "key": {"[1]": {"biological_target": "Glutathione peroxidase 1 (Homo sapiens) (UniProt P07203)", "sequence (P07203 whole entry, looked up)": "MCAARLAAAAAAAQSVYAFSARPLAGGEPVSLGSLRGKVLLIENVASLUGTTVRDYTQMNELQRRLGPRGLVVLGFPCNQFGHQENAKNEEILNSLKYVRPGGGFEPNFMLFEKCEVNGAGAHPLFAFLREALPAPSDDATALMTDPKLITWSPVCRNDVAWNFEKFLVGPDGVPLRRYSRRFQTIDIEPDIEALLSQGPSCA", "assay": "Primary qHTS Assay for Inhibitors of Recombinant Selenoprotein Glutathione Peroxidase 1 (GPX1) (AID 1845191); further: nearly all actives have a fitted effect of over 65% in size", "summary_of_the_method": "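10 nM GPX1 + cpd, 30 min RT; start w/ 1 mM GSH, 0.5 mM cumene hydroperoxide, 0.5 mM NADPH, 100 nM GR, 0.01% BSA; buffer 50 mM Tris-HCl pH 7.5, 2 mM EDTA, 150 mM NaCl; Fl 340/450, 0 & 15 min.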"}, "[2]": {"biological_target": "Phospholipid hydroperoxide glutathione peroxidase GPX4 (Homo sapiens) (UniProt P36969)", "sequence (P36969 whole entry, looked up)": "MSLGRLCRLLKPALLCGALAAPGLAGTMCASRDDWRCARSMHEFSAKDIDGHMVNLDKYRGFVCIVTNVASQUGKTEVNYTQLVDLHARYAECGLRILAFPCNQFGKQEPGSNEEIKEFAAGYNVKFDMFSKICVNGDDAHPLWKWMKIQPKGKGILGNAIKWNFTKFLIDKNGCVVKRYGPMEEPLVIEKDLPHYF", "assay": "Primary qHTS Assay for Inhibitors of Recombinant Selenoprotein Glutathione Peroxidase 4 (GPX4) (AID 1845192); further: nearly all actives have a fitted effect of over 65% in size", "summary_of_the_method": "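NADPH consumption, followed by fluorescence at 340/450 nm between 0 and 15 min, reports GPX4 activity via coupled glutathione reductase (100 nM). Enzyme 200 nM was pre-exposed to compound 30 min; 0.5 mM cumene hydroperoxide and 1 mM GSH served as substrates.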"}, "[3]": {"biological_target": "ATP-dependent 6-phosphofructokinase (Trypanosoma brucei brucei) (UniProt O15648)", "sequence (O15648 whole entry, looked up)": "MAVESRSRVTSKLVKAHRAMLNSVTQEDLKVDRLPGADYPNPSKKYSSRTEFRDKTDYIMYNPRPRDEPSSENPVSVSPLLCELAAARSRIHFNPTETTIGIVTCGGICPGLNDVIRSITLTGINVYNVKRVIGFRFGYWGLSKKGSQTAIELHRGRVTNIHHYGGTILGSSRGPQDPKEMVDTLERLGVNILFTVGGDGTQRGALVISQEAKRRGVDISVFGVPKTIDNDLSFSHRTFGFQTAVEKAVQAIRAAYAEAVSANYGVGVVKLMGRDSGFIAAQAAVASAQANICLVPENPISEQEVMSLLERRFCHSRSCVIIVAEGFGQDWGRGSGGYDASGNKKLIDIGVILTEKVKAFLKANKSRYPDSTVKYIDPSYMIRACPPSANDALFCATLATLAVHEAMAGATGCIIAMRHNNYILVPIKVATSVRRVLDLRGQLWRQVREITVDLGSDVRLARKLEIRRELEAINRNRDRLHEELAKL", "assay": "qHTS Assay to Find Inhibitors of T. brucei phosphofructokinase: hit validation (AID 492961);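 further: luminescence reports ADP formed as PFK phosphorylates fructose-6-phosphate with ATP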", "summary_of_the_method": "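In this biochemical qHTS validation, titrated compounds were tested against 1.25 nM PFK with 0.1 mM ATP and 0.5 mM F6P. Percent activity came from controls lacking or containing enzyme.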"}, "[4]": {"biological_target": "Luciferin 4-monooxygenase (Photinus pyralis) (UniProt P08659)", "sequence (P08659 whole entry, looked up)": "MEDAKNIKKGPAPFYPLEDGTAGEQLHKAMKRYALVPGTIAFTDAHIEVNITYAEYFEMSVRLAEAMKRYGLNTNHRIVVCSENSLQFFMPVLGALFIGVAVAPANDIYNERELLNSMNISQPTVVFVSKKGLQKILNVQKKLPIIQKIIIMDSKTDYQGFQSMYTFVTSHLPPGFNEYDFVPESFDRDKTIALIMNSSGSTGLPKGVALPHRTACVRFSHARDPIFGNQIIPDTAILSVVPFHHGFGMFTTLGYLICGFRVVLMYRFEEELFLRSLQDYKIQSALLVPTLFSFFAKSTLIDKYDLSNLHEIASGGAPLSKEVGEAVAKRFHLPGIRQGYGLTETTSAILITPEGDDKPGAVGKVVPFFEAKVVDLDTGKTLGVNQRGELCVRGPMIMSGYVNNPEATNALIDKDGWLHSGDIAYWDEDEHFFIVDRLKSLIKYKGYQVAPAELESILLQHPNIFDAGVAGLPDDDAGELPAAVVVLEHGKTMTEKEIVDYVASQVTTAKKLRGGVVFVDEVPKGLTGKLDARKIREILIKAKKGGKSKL", "assay": "Biochemical firefly luciferase enzyme assay for NPC (AID 624030); further: nearly all actives have a fitted effect of over 70% in size", "summary_of_the_method": "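Direct inhibition of firefly luciferase enzyme (10 nM final, 50 mM Tris Acetate) assessed by luminescence within 5 minutes. Percent activity scaled between DMSO and PTC124 positive control, with concentration-effect curves classified by fit quality and response.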"}, "[5]": {"assay": "S16 Schwann cell viability assay (CellTiter-Glo assay) (AID 624031);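 further: cellular ATP luminescence as a viability measure; nearly all actives have a fitted effect of over 70% in size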", "summary_of_the_method": "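Native S16 rat Schwann cells, 500-750 cells/well in DMEM with 10% FBS, dosed with compound after overnight culture and incubated 24h at 37 degree Celsius/5% CO2. Viability by CellTiter-Glo luminescence; % activity normalized to no-cell wells and DMSO-treated cells.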"}, "[6]": {"assay": "S16 Schwann cell PMP22 intronic element firefly luciferase assay (AID 624032); further: potency means the concentration at half of the fitted maximal effect; nearly all actives have a fitted effect of over 30% in size", "summary_of_the_method": "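Luciferase reporter of PMP22 intronic-element expression in stably transfected S16 rat Schwann cells, read by ONE-Glo luminescence after 24 h compound exposure at 37 C. Activity scaled between DMSO (0%) and positive-control PTC124; concentration-effect curves quality-classified.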"}, "[7]": {"assay": "S16 Schwann cell PMP22 intronic element beta-lactamase assay (AID 624044; calls by dose curve; further: nearly all actives have a fitted effect of over 15% in size)", "summary_of_the_method": "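Rat S16 Schwann cells with beta-Lac driven by a PMP22 intronic element, compound-treated 24 h at 37 °C. LiveBLAzer FRET B/G read: 460 nm normalized to potassium clavulanate vs DMSO; 535 nm FRET as viability; concentration-effect curves classified.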"}, "[8]": {"assay": "qHTS profiling for inhibitors of Plasmodium falciparum proliferation (AID 504749); further: nearly all actives have a fitted effect of over 60% in size; further: potency means the concentration at half of the fitted maximal effect", "conditions": "P. falciparum in erythrocytes, SYBR Green DNA, 72 h, at 28.7 µM (top of the series)", "summary_of_the_method": "(§1)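 Infected RBCs, 0.3% parasitemia/2.5% Hct final; cpd 72 h, 37 C, 5% CO2; lysis buffer with saponin/triton/SYBR Green I, o/n RT dark; FI 485/535; norm. to artemisinin (0.29 uM) and DMSO.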"}, "7G8": {"system": "7G8", "assay": "qHTS profiling for inhibitors of Plasmodium falciparum proliferation (AID 504749)", "conditions": "P. falciparum in erythrocytes, SYBR Green DNA, 72 h; series mostly up to 28.7 µM", "summary_of_the_method": "as §1"}, "AA1029": {"system": "AA1029", "assay": "qHTS profiling for inhibitors of Plasmodium falciparum proliferation (AID 504749)", "conditions": "P. falciparum in erythrocytes, SYBR Green DNA, 72 h; series mostly up to 28.7 µM", "summary_of_the_method": "as §1"}, "ATS189": {"system": "ATS189", "assay": "qHTS profiling for inhibitors of Plasmodium falciparum proliferation (AID 504749)", "conditions": "P. falciparum in erythrocytes, SYBR Green DNA, 72 h; series mostly up to 28.7 µM", "summary_of_the_method": "as §1"}, "ATS95": {"system": "ATS95", "assay": "qHTS profiling for inhibitors of Plasmodium falciparum proliferation (AID 504749)", "conditions": "P. falciparum in erythrocytes, SYBR Green DNA, 72 h; series mostly up to 28.7 µM", "summary_of_the_method": "as §1"}, "C2A": {"system": "C2A", "assay": "qHTS profiling for inhibitors of Plasmodium falciparum proliferation (AID 504749)", "conditions": "P. falciparum in erythrocytes, SYBR Green DNA, 72 h; series mostly up to 28.7 µM", "summary_of_the_method": "as §1"}, "CP191": {"system": "CP191", "assay": "qHTS profiling for inhibitors of Plasmodium falciparum proliferation (AID 504749)", "conditions": "P. falciparum in erythrocytes, SYBR Green DNA, 72 h; series mostly up to 28.7 µM", "summary_of_the_method": "as §1"}, "CP192": {"system": "CP192", "assay": "qHTS profiling for inhibitors of Plasmodium falciparum proliferation (AID 504749)", "conditions": "P. falciparum in erythrocytes, SYBR Green DNA, 72 h; series mostly up to 28.7 µM", "summary_of_the_method": "as §1"}, "CP194": {"system": "CP194", "assay": "qHTS profiling for inhibitors of Plasmodium falciparum proliferation (AID 504749)", "conditions": "P. falciparum in erythrocytes, SYBR Green DNA, 72 h; series mostly up to 28.7 µM", "summary_of_the_method": "as §1"}, "CP201": {"system": "CP201", "assay": "qHTS profiling for inhibitors of Plasmodium falciparum proliferation (AID 504749)", "conditions": "P. falciparum in erythrocytes, SYBR Green DNA, 72 h; series mostly up to 28.7 µM", "summary_of_the_method": "as §1"}, "CP203": {"system": "CP203", "assay": "qHTS profiling for inhibitors of Plasmodium falciparum proliferation (AID 504749)", "conditions": "P. falciparum in erythrocytes, SYBR Green DNA, 72 h; series mostly up to 28.7 µM", "summary_of_the_method": "as §1"}, "CP211": {"system": "CP211", "assay": "qHTS profiling for inhibitors of Plasmodium falciparum proliferation (AID 504749)", "conditions": "P. falciparum in erythrocytes, SYBR Green DNA, 72 h; series mostly up to 28.7 µM", "summary_of_the_method": "as §1"}, "CP217": {"system": "CP217", "assay": "qHTS profiling for inhibitors of Plasmodium falciparum proliferation (AID 504749)", "conditions": "P. falciparum in erythrocytes, SYBR Green DNA, 72 h; series mostly up to 28.7 µM", "summary_of_the_method": "as §1"}, "CP237": {"system": "CP237", "assay": "qHTS profiling for inhibitors of Plasmodium falciparum proliferation (AID 504749)", "conditions": "P. falciparum in erythrocytes, SYBR Green DNA, 72 h; series mostly up to 28.7 µM", "summary_of_the_method": "as §1"}, "CP238": {"system": "CP238", "assay": "qHTS profiling for inhibitors of Plasmodium falciparum proliferation (AID 504749)", "conditions": "P. falciparum in erythrocytes, SYBR Green DNA, 72 h; series mostly up to 28.7 µM", "summary_of_the_method": "as §1"}, "CP256": {"system": "CP256", "assay": "qHTS profiling for inhibitors of Plasmodium falciparum proliferation (AID 504749)", "conditions": "P. falciparum in erythrocytes, SYBR Green DNA, 72 h; series mostly up to 28.7 µM", "summary_of_the_method": "as §1"}, "CP260": {"system": "CP260", "assay": "qHTS profiling for inhibitors of Plasmodium falciparum proliferation (AID 504749)", "conditions": "P. falciparum in erythrocytes, SYBR Green DNA, 72 h; series mostly up to 28.7 µM", "summary_of_the_method": "as §1"}, "CP262": {"system": "CP262", "assay": "qHTS profiling for inhibitors of Plasmodium falciparum proliferation (AID 504749)", "conditions": "P. falciparum in erythrocytes, SYBR Green DNA, 72 h; series mostly up to 28.7 µM", "summary_of_the_method": "as §1"}, "CP265": {"system": "CP265", "assay": "qHTS profiling for inhibitors of Plasmodium falciparum proliferation (AID 504749)", "conditions": "P. falciparum in erythrocytes, SYBR Green DNA, 72 h; series mostly up to 28.7 µM", "summary_of_the_method": "as §1"}, "CP266": {"system": "CP266", "assay": "qHTS profiling for inhibitors of Plasmodium falciparum proliferation (AID 504749)", "conditions": "P. falciparum in erythrocytes, SYBR Green DNA, 72 h; series mostly up to 28.7 µM", "summary_of_the_method": "as §1"}, "CP286": {"system": "CP286", "assay": "qHTS profiling for inhibitors of Plasmodium falciparum proliferation (AID 504749)", "conditions": "P. falciparum in erythrocytes, SYBR Green DNA, 72 h; series mostly up to 28.7 µM", "summary_of_the_method": "as §1"}, "CP291": {"system": "CP291", "assay": "qHTS profiling for inhibitors of Plasmodium falciparum proliferation (AID 504749)", "conditions": "P. falciparum in erythrocytes, SYBR Green DNA, 72 h; series mostly up to 28.7 µM", "summary_of_the_method": "as §1"}}, "note": "Records with an inconclusive call do not appear. Entries that show only a call come without a potency. Unmarked numbers belong to inactive results. Calls of active or inactive are those of the source. Unless noted, the call rests on the fitted dose curve; in most records, active means well fitted curve in the direction sought with a large enough effect; inconclusive means small, poorly fitted or top-dose-only effect, or another doubt; inactive means no such curve, though single readings can be large; an effect the other way counts as inactive or inconclusive.", "data": [{"compound": "C[C@](C#N)(COc1cc(C#N)ccc1C(F)(F)F)NC(=O)c1ccc(SC(F)(F)F)cc1", "values": [{"measurement": "Potency", "setting": "[1]", "value": "inactive"}, {"measurement": "Potency", "setting": "[2]", "value": "inactive"}]}, {"compound": "O=NCc1ccc([N+](=O)[O-])o1", "values": [{"measurement": "outcome", "setting": "[3]", "value": "inactive"}, {"measurement": "Potency", "setting": "[4]", "value": "inactive"}, {"measurement": "Potency", "setting": "[5]", "value": "inactive"}, {"measurement": "Potency", "setting": "[6]", "value": "12.8 µM (active)"}, {"measurement": "Potency", "setting": "[7]", "value": "inactive"}, {"measurement": "Potency", "setting": "[1]", "value": "inactive"}, {"measurement": "Potency", "setting": "[2]", "value": "inactive"}, {"measurement": "activity, negative = inhibition", "setting": "[8]; parasite line A", "value": -23.3, "unit": "%"}, {"measurement": "activity, negative = inhibition", "setting": "[8]; parasite line B", "value": 5.01, "unit": "%"}, {"measurement": "Potency", "setting": "7G8", "value": "8.91 µM (active)"}, {"measurement": "Potency", "setting": "AA1029", "value": "inactive"}, {"measurement": "Potency", "setting": "ATS189", "value": "inactive"}, {"measurement": "Potency", "setting": "ATS95", "value": "inactive"}, {"measurement": "Potency", "setting": "C2A", "value": "inactive"}, {"measurement": "Potency", "setting": "CP191", "value": "inactive"}, {"measurement": "Potency", "setting": "CP192", "value": "inactive"}, {"measurement": "Potency", "setting": "CP194", "value": "inactive"}, {"measurement": "Potency", "setting": "CP201", "value": "inactive"}, {"measurement": "Potency", "setting": "CP203", "value": "inactive"}, {"measurement": "Potency", "setting": "CP211", "value": "inactive"}, {"measurement": "Potency", "setting": "CP217", "value": "inactive"}, {"measurement": "Potency", "setting": "CP237", "value": "inactive"}, {"measurement": "Potency", "setting": "CP238", "value": "inactive"}, {"measurement": "Potency", "setting": "CP256", "value": "inactive"}, {"measurement": "Potency", "setting": "CP260", "value": "inactive"}, {"measurement": "Potency", "setting": "CP262", "value": "inactive"}, {"measurement": "Potency", "setting": "CP265", "value": "inactive"}, {"measurement": "Potency", "setting": "CP266", "value": "inactive"}, {"measurement": "Potency", "setting": "CP286", "value": "inactive"}, {"measurement": "Potency", "setting": "CP291", "value": "inactive"}]}]}
